# Only some compounds are listed: those with a hit (about 3.2% of all), similar ones and a draw of the others.
# rCAG binder: binds r(CAG) RNA repeats; inhibition, % at 3 µM; actives 1.3% (n = 370,000); r(CAG) RNA repeat, TO-PRO-1 dye displacement fluorescence; AID 651821;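 active = inhibition above the plate cutoff, the mean of all test compounds on that plate plus 3 SD, cut at about 35% in these data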;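 note: 0% = DMSO alone and 100% = 100 µM mitoxantrone as full dye displacement; higher means more dye released from RNA so lower well fluorescence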
# NadD block: NadD (S. aureus) enzyme inhibition | inhibition, % at 20 µM | purified NadD enzyme, colorimetric absorbance read-out | actives 0.78% (n = 360,000); in the data active = inhibition above about 26%
# MsrA act: activates bovine MsrA enzyme | AID 602163 | actives 0.3% (n = 360,000) | activation, % at 10.6 µM | purified bovine MsrA, absorbance read-out; in the data active = activation above about 7.5%;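 note: 0% = vehicle and 100% = reference activator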
# MsrA inhibitor: inhibits bovine methionine sulfoxide reductase A; purified bovine MsrA, absorbance read-out; inhibition, % at 15.5 µM; actives 0.75% (n = 360,000); AID 651718; in the data active = inhibition above about 4.5%;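 note: 0% = vehicle wells with enzyme and 100% = reference inhibitor wells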
# Pemphigus Ab inh: blocks pemphigus antibody binding to human desmoglein-3 | DSG3-coupled beads, scFv-anti-DSG3-GFP binding, flow cytometry; hits give low values | binding (percent of control), % at 10 µM | AID 588358 | actives 0.48% (n = 310,000);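 active = binding more than 3 SD below its plate's average and above zero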;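 note: hits lower antibody fragment binding to DSG3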
# DAGLB inh: diacylglycerol lipase beta (human) inhibition. Q8NCG7. HEK293T DAGLB membrane lysate, EnzChek fluorogenic substrate. inhibition, % at 5.17 µM. AID 504411. actives 0.059% (n = 340,000); in the data active = inhibition above about 34%;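 note: 0% = enzyme with vehicle and 100% = wells lacking enzyme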
# Target sequence (Q8NCG7 whole entry, looked up): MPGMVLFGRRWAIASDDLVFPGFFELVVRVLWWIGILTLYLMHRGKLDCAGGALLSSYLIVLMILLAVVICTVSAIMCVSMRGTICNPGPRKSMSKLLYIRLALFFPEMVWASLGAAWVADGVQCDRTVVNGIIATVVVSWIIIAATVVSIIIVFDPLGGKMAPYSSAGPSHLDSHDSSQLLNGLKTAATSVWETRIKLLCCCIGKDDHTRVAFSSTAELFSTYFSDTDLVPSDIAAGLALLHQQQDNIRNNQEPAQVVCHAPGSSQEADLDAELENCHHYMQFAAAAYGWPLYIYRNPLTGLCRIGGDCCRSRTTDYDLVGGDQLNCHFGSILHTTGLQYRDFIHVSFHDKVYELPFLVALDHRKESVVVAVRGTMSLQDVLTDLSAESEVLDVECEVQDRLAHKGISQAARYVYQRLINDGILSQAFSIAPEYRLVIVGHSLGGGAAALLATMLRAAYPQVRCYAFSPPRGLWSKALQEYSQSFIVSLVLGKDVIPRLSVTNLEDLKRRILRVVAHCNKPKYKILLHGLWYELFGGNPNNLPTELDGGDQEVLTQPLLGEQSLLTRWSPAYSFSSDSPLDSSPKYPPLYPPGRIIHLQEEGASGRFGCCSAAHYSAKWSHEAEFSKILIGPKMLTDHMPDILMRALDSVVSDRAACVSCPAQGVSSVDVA
# NadD conf: NadD (S. aureus) inhibition, single concentration confirmation; shares compounds with NadD block; actives 13% (n = 2,000); inhibition, % at 20 µM; purified S. aureus NadD, colorimetric enzyme assay; in the data active = inhibition mostly above about 42%, no sharp cut-off; inactive = mostly below about 42%
# * = called active by the depositor; x = not tested or not shown.
SMILES,rCAG binder,NadD block,MsrA act,MsrA inhibitor,Pemphigus Ab inh,DAGLB inh,NadD conf
COc1ccc([N+](=O)[O-])cc1NC(=O)COC(C)=O,-2,-8,-4,2,93,-1,x
N#CCCN(/N=C/c1cccnc1)C1=NS(=O)(=O)c2ccccc21,2,3,-5,2,91,2,x
Cc1ccc(-c2cc(-c3nnc4sc(COc5ccccc5)nn34)[nH]n2)cc1,7,x,x,x,x,x,x
COc1ccc2cc(-c3cc(C(=O)OCC(=O)Nc4c(C)n(C)n(-c5ccccc5)c4=O)c4ccccc4n3)ccc2c1,10,40*,-9,-1,85,0,12
COc1ccc(N(CC(=O)N/N=C/c2ccc(-c3ccc([N+](=O)[O-])cc3)o2)S(=O)(=O)c2ccc(C)cc2)cc1Cl,16,40*,-9,1,108,4,2
CC1=CC(=O)[C@@H](OC(=O)Nc2ccc(C)cc2)[C@@H](c2ccccc2Br)N1C,2,3,-11,0,109,-1,x
Cc1ccc(NC(=O)c2cc(-c3ccc(C)o3)nc3ccccc23)cc1,19,24,-12,1,101,-1,x
CCOC(=O)CSc1nc2ccsc2c(=O)n1C1CCN(C(=O)OCC)CC1,x,3,-11,x,98,1,x
C/C(=N\Nc1ccccc1[N+](=O)[O-])c1ccccc1O,3,2,-10,1,92,17,x
Cc1oc2cc3oc(=O)c(CCC(=O)N4CCC(C(=O)O)(c5ccccc5)CC4)c(C)c3cc2c1C,3,-1,-7,-1,x,x,x
Cc1nc(Nc2ccc(Cl)c(Cl)c2)sc1C(/C=C/c1ccc2c(c1)OCO2)=NNc1ccc([N+](=O)[O-])cc1[N+](=O)[O-],8,48*,-2,0,78,3,0
O=[N+]([O-])c1ccc(N2CCN(S(=O)(=O)c3ccc(Cl)cc3)CC2)cc1NCc1cccnc1,-1,32*,-9,1,73,3,23
NC(=N\N=Cc1ccccc1)/C(N)=N/N=Cc1ccccc1,0,-1,-2,2,x,x,x
O=C(Nc1cccc(Cl)c1)c1nc[nH]c1C(=O)NCCN(CCNC(=O)c1[nH]cnc1C(=O)Nc1cccc(Cl)c1)CCNC(=O)c1[nH]cnc1C(=O)Nc1cccc(Cl)c1,4,59*,0,0,92,0,9
Cc1cccn2c(=O)c3cc(S(=O)(=O)c4ccc(F)cc4)c(=N)n(Cc4ccco4)c3nc12,5,35*,-4,0,106,-3,7
CCCCN1C2=C(C(=O)CCC2)C(c2ccc(Cl)c(Cl)c2)C2=C1c1ccccc1C2=O (stereo not drawn),6,32*,-1,0,x,3,8
NS(=O)(=O)c1ccc(NC(=O)/C=C/c2cn(-c3ccccc3)nc2-c2cccc(Cl)c2)cc1,18,41*,-4,4,119,1,34
COC(=O)C1=C(C)N(Cc2cccc(C(F)(F)F)c2)C(=NCC2CC2)NC1c1cccc(F)c1 (stereo not drawn),7,x,x,-2,x,x,x
COC(=O)c1ccc2c(c1)N(Cc1nc(-c3ccc(Cl)cc3)oc1C)C(=O)C1CCCN21 (stereo not drawn),12,45*,-3,0,92,1,19
Oc1ccccc1C=Nn1c(-c2ccccc2F)n[nH]c1=S,10,x,x,x,x,x,x
Cc1ccc(NC(=O)COC(=O)c2ccc3c(c2)NC(=O)C2CCCN32)cc1 (stereo not drawn),15,38*,-4,2,72,0,32
O=C(NCc1nc2ccccc2[nH]1)C1=C[C@H](c2csc3ccccc23)C[C@H](OCc2ccc(CO)cc2)O1,16,32*,-2,2,96,0,45
Cc1cccc(S(=O)(=O)c2c(N)n(/N=C/c3ccco3)c3nc4ccccc4nc23)c1,13,41*,-2,0,x,-7,11
CCN(Cc1ccccc1)S(=O)(=O)c1ccc(C(=O)Nc2nnc(-c3ccccc3OC)o2)cc1,10,54*,-1,0,102,12,26*
Cc1c(N=C2N=C(NC(=O)c3cccs3)c3ccccc32)c(=O)n(-c2ccccc2)n1C,0,31*,1,1,x,5,12
Cc1ccc2c(NCc3ccco3)nc(NC(C)C)nc2c1,8,1,-1,-1,x,x,x
Cc1ccc(S(=O)(=O)c2c(N)n(/N=C/c3ccco3)c3nc4ccccc4nc23)cc1,20,25,-1,1,84,-1,x
Cc1ccc(C)c(N2CCN(c3ccc4cc(S(=O)(=O)N5CCCCC5)ccc4n3)CC2)c1,1,32*,-10,0,x,-2,16
COCCN(CCOC)Cc1cc(=O)oc2cc(C)c(C)cc12,2,-3,-5,0,x,x,x

# Screens as filed in PubChem BioAssay.
